Set-up in all cases: species or system human, MV4-11 + K-562 + COLO205 + SK-N-BE2 + OVCAR-8
In one assay the test system is CAMK2B. Particulars: read-out: apparent Kd; compound concentrations: 100 nM and 1000 nM (sheet 'Samples'), CATDS: 8.8630985713884503E-2; n = 1.
The next assay relates to FLT3. Particulars: read-out: apparent Kd; compound concentrations: 100 nM and 1000 nM (sheet 'Samples'), CATDS: 7.5963882735203103E-2; n = 1.
The subject of the next assay is FYN. Particulars: read-out: apparent Kd; compound concentrations: 100 nM and 1000 nM (sheet 'Samples'), CATDS: 6.1091429900981202E-2; n = 1.
The subject of the next assay is HCK. The following applies: read-out: apparent Kd; compound concentrations: 100 nM and 1000 nM (sheet 'Samples'), CATDS: 0.204546800943642; n = 1.
The subject of the next assay is LCK. Particulars: read-out: apparent Kd; compound concentrations: 100 nM and 1000 nM (sheet 'Samples'), CATDS: 6.2891353750110596E-2; n = 1.
For a further assay, the system named is LYN. The following applies: read-out: apparent Kd; compound concentrations: 100 nM and 1000 nM (sheet 'Samples'), CATDS: 6.1198388947790797E-2; n = 1.
The next assay relates to MAP2K5. Particulars: read-out: apparent Kd; compound concentrations: 100 nM and 1000 nM (sheet 'Samples'), CATDS: 0.12646942491879101; n = 1.
A further assay relates to MAPK14. Particulars: read-out: apparent Kd; compound concentrations: 100 nM and 1000 nM (sheet 'Samples'), CATDS: 5.4651958851346001E-2; n = 1.
The test system of a further assay is PTK6. Particulars: read-out: apparent Kd; compound concentrations: 100 nM and 1000 nM (sheet 'Samples'), CATDS: 6.47566338134071E-2; n = 1.
Another assay deals with RIPK2. Particulars: read-out: apparent Kd; compound concentrations: 100 nM and 1000 nM (sheet 'Samples'), CATDS: 0.112898428987699; n = 1.
The next assay deals with RIPK3. Particulars: read-out: apparent Kd; compound concentrations: 100 nM and 1000 nM (sheet 'Samples'), CATDS: 6.7046149691073503E-2; n = 1.
The subject of the next assay is SRC. Particulars: read-out: apparent Kd; compound concentrations: 100 nM and 1000 nM (sheet 'Samples'), CATDS: 7.0333029214927095E-2; n = 1.
A further assay relates to YES1. Particulars: read-out: apparent Kd; compound concentrations: 100 nM and 1000 nM (sheet 'Samples'), CATDS: 8.7589956864903007E-2; n = 1.
A further assay has as its system CDC42BPA. The following applies: read-out: apparent Kd; compound concentrations:100 nM and 1000 nM (sheet 'Samples'); n = 1.
A further assay has as its system CDC42BPB. The following applies: read-out: apparent Kd; compound concentrations:100 nM and 1000 nM (sheet 'Samples'); n = 1.
The subject of another assay is CHEK1. Particulars: read-out: apparent Kd; compound concentrations:100 nM and 1000 nM (sheet 'Samples'); n = 1.
For a further assay, the system named is GSK3A. The following applies: read-out: apparent Kd; compound concentrations:100 nM and 1000 nM (sheet 'Samples'); n = 1.
The next assay concerns LATS1. The following applies: read-out: apparent Kd; compound concentrations:100 nM and 1000 nM (sheet 'Samples'); n = 1.
For a further assay, the system named is MELK. Particulars: read-out: apparent Kd; compound concentrations:100 nM and 1000 nM (sheet 'Samples'); n = 1.
The next assay relates to PIM1. The following applies: read-out: apparent Kd; compound concentrations:100 nM and 1000 nM (sheet 'Samples'); n = 1.
In the next assay the test system is PKN1. Particulars: read-out: apparent Kd; compound concentrations:100 nM and 1000 nM (sheet 'Samples'); n = 1.
Another assay has as its system PKN2. Particulars: read-out: apparent Kd; compound concentrations:100 nM and 1000 nM (sheet 'Samples'); n = 1.
A further assay deals with PRKCA. Particulars: read-out: apparent Kd; compound concentrations:100 nM and 1000 nM (sheet 'Samples'); n = 1.
Another assay deals with PRKCB. Particulars: read-out: apparent Kd; compound concentrations:100 nM and 1000 nM (sheet 'Samples'); n = 1.
Another assay deals with PRKCD. Particulars: read-out: apparent Kd; compound concentrations:100 nM and 1000 nM (sheet 'Samples'); n = 1.
The test system of another assay is PRKCI. Particulars: read-out: apparent Kd; compound concentrations:100 nM and 1000 nM (sheet 'Samples'); n = 1.
The test system of a further assay is PRKCZ. Particulars: read-out: apparent Kd; compound concentrations:100 nM and 1000 nM (sheet 'Samples'); n = 1.
The next assay relates to PRKG1. The following applies: read-out: apparent Kd; compound concentrations:100 nM and 1000 nM (sheet 'Samples'); n = 1.
Another assay relates to PRKX. Particulars: read-out: apparent Kd; compound concentrations:100 nM and 1000 nM (sheet 'Samples'); n = 1.
In another assay the test system is ROCK2. The following applies: read-out: apparent Kd; compound concentrations:100 nM and 1000 nM (sheet 'Samples'); n = 1.
The test system of another assay is RPS6KA5. The following applies: read-out: apparent Kd; compound concentrations:100 nM and 1000 nM (sheet 'Samples'); n = 1.
The next assay deals with RPS6KB1. The following applies: read-out: apparent Kd; compound concentrations:100 nM and 1000 nM (sheet 'Samples'); n = 1.
The next assay concerns CDC42BPG. Particulars: read-out: apparent Kd; compound concentrations:100 nM and 1000 nM (sheet 'Samples'); n = 1.
A further assay relates to FLT4. Particulars: read-out: apparent Kd; compound concentrations:100 nM and 1000 nM (sheet 'Samples'); n = 1.
The next assay deals with MAP3K1. The following applies: read-out: apparent Kd; compound concentrations:100 nM and 1000 nM (sheet 'Samples'); n = 1.
The subject of a further assay is MAP4K5. The following applies: read-out: apparent Kd; compound concentrations:100 nM and 1000 nM (sheet 'Samples'); n = 1.
A further assay concerns STK10. Particulars: read-out: apparent Kd; compound concentrations:100 nM and 1000 nM (sheet 'Samples'); n = 1.

Take `c1ccc(Oc2ccc(Nc3ccnc4cc(-c5ccc(CNCCN6CCOCC6)o5)ccc34)cc2)nc1` [GW567145X]: the potency estimated from few doses with CAMK2B is 448 nM; in the assay with FLT3, 620 nM; in the assay with FYN, 1080 nM; in the assay on HCK, 118 nM; in the assay on LCK, 994 nM; in the assay on LYN, 1080 nM. For the same compound, the potency estimated from few doses is 239 nM in the assay with MAP2K5; 1550 nM in the assay on MAPK14; 917 nM in the assay on PTK6; 288 nM with RIPK2; 837 nM in the assay with RIPK3; 742 nM with SRC. For the same compound, the potency estimated from few doses in the assay on YES1 is 459 nM.

`CCn1c(-c2nonc2N)nc2cncc(CNC3CCNCC3)c21` [SB-747651A]: the potency estimated from few doses with CDC42BPA is 1740 nM; with CDC42BPB, 1900 nM; with CHEK1, 2160 nM; in the assay on GSK3A, 1100 nM; in the assay on LATS1, 782 nM; in the assay on MELK it was 655 nM. Moreover, the potency estimated from few doses in the assay on PIM1 is 1120 nM; in the assay on PKN1, 40 nM; in the assay with PKN2 it was 94.5 nM; in the assay on PRKCA it was 197 nM; with PRKCB it was 153 nM; with PRKCD, 632 nM. In addition, the potency estimated from few doses in the assay on PRKCI was 1480 nM; with PRKCZ, 2000 nM; in the assay with PRKG1 it was 702 nM; in the assay on PRKX, 1590 nM; in the assay with ROCK2, 36.2 nM; with RPS6KA5, 96.1 nM. Also, in the assay on RPS6KB1, the potency estimated from few doses is 22.2 nM.

With `COc1cc2ncn(-c3cc(O[C@@H](C)c4ccccc4Cl)c(C(N)=O)s3)c2cc1OC` [GSK237700A], the potency estimated from few doses in the assay on CDC42BPG was 2140 nM; in the assay with FLT4, 1530 nM; in the assay with MAP3K1, 1500 nM; with MAP4K5 it was 2080 nM; with STK10 it was 1820 nM.

The values are drawn from PMC11062922 (Nature Chemical Biology, 2023).
